# Experimental data published in PubChem BioAssay (EPA / NIEHS).
# Active and inactive are the calls of the source. How the source made its calls: active means hit-call score of the fitted dose curve at least 0.9, where 1 is the maximum; inactive means score below 0.9.
# Experiments:
# [1] = ATG_M_32_CIS: Attagene CIS-FACTORIAL HepG2 Assay for M32 Transcription Factor (Internal Marker) (AID 2282949); conditions: HepG2 Attagene cis-factorial M32 reporter, mRNA; actives raise or lower the signal;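 further: background control marker of the multiplexed CIS panel rather than a real target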
# Method in brief: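 HepG2 human liver cells transiently transfected with cis-promoter-driven multiple reporter transcription units, dosed 24 h. Reporter mRNA quantified by RT-PCR, FAM-labelled primer extension, HpaI digest and capillary electrophoresis; bidirectional fit versus DMSO baseline.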
# [2] = ATG_M_06_CIS: Attagene CIS-FACTORIAL HepG2 Assay for M06 Transcription Factor (Internal Marker) (AID 2282950); conditions: HepG2 Attagene CIS-FACTORIAL M06 internal marker reporter; actives raise or lower the signal
# Method in brief: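 HepG2 cells transiently transfected with cis-regulated multiple reporter transcription units were exposed to chemical for 24 h; reporter mRNA was quantified by RT-PCR, 6-FAM primer labelling, HpaI digestion and capillary electrophoresis, fitted bidirectionally against DMSO.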
# [3] = biological target: Hypoxia-inducible factor 1-alpha (Homo sapiens) (UniProt Q16665); assay: ATG_HIF1a_CIS: Attagene CIS-FACTORIAL HepG2 Assay for human Hypoxia Inducible Factor 1 (HIF1A) (AID 2282951); conditions: HepG2 Attagene cis-factorial HIF1a reporter transcription; actives raise or lower the signal
# Sequence of Hypoxia-inducible factor 1-alpha (Homo sapiens) (Q16665 whole entry, looked up): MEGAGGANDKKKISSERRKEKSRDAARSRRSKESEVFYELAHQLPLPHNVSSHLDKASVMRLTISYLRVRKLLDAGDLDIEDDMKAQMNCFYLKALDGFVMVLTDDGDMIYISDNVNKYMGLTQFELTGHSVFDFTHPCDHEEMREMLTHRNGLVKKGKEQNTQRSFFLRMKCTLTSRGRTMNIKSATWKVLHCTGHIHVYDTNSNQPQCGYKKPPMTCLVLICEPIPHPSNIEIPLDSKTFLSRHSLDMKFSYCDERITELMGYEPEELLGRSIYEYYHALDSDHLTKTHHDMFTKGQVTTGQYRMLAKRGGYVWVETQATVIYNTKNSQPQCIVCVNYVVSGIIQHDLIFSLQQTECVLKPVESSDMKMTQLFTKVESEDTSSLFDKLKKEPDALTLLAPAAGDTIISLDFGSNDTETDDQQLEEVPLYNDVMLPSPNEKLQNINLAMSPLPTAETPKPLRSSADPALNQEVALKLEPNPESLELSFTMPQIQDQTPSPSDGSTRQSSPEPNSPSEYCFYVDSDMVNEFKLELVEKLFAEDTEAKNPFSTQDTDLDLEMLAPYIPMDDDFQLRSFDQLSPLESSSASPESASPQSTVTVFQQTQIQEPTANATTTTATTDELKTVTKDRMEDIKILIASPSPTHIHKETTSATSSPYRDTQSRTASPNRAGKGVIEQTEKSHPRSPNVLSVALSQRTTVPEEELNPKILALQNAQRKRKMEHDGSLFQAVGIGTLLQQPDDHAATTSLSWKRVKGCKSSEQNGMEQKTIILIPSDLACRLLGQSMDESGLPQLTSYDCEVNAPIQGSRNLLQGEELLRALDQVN
# Method in brief: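 Endogenous-TF cis reporter readout, human HepG2 cells, 24 h incubation; mRNA detected via RT-PCR and capillary electrophoresis fluorescence; DMSO-normalised bidirectional fitting.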
# [4] = biological target: Hepatocyte nuclear factor 6 (Homo sapiens) (UniProt Q9UBC0); assay: ATG_HNF6_CIS: Attagene CIS-FACTORIAL HepG2 Assay for human Hepatocyte Nuclear Factor 6 (HNF6) (AID 2282952); conditions: HepG2 Attagene cis-factorial HNF6 reporter transcription; actives raise or lower the signal
# Sequence of Hepatocyte nuclear factor 6 (Homo sapiens) (Q9UBC0 whole entry, looked up): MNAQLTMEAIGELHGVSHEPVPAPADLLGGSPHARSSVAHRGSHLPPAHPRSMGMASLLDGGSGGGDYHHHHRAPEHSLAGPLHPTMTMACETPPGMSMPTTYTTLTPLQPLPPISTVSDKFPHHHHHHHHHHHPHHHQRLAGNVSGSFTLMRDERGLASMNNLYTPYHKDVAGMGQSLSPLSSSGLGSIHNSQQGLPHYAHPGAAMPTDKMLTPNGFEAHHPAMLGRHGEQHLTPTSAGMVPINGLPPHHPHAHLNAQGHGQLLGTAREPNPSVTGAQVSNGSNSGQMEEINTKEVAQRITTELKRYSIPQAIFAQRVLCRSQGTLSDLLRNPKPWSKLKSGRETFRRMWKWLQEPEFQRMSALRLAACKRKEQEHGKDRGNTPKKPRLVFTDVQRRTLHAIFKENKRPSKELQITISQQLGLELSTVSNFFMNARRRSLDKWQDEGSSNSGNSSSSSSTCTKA
# Method in brief: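 Endogenous factor activity read in transiently transfected HepG2 via promoter-regulated reporter transcripts. RNA harvested 24 h post-dosing, reverse-transcribed, PCR-amplified, FAM-labelled, HpaI-digested and resolved by capillary electrophoresis; fitted in both directions against DMSO.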
# [5] = biological target: Heat shock factor protein 1 (Homo sapiens) (UniProt Q00613); assay: ATG_HSE_CIS: Attagene CIS-FACTORIAL HepG2 Assay for human Heat Shock Transcription Factor 1 (HSE) (AID 2282953); conditions: HepG2 HSE cis-reporter, Attagene RNA transcription; actives raise or lower the signal
# Sequence of Heat shock factor protein 1 (Homo sapiens) (Q00613 whole entry, looked up): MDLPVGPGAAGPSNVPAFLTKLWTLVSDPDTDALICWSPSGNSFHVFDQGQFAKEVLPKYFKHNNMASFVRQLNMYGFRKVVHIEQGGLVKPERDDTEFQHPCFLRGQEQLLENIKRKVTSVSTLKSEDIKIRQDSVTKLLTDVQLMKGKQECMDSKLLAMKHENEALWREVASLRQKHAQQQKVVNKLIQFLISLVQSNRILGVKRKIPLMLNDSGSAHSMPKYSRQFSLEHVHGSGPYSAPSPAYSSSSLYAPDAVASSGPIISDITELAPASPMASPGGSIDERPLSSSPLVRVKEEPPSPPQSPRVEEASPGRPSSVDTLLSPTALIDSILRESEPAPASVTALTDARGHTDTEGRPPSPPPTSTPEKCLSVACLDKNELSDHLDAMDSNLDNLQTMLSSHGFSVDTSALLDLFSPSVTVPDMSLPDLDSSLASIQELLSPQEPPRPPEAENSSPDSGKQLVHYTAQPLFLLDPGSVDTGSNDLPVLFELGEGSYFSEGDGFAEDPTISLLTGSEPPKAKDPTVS
# Method in brief: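 HepG2 cells transiently transfected with multiple reporter transcription units under cis-regulatory promoter control, measuring endogenous transcription factor activity. After 24 h chemical exposure, reporter mRNA quantified by RT-PCR, fluorescent labelling, HpaI digestion and capillary electrophoresis; bidirectional fit versus DMSO.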
# [6] = ATG_MRE_CIS: Attagene CIS-FACTORIAL HepG2 Assay for human Metal Responsive Element (MRE) (AID 2282954); conditions: HepG2 MRE cis-reporter transcription, Attagene multiplex; actives raise or lower the signal
# Method in brief: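 Endogenous MRE-dependent transcription read as reporter mRNA in transiently transfected human HepG2 cells at 24 h. RNA reverse-transcribed, PCR-amplified, labelled and resolved by capillary electrophoresis; gain or loss relative to DMSO.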
# [7] = ATG_PBREM_CIS: Attagene CIS-FACTORIAL HepG2 Assay for human Phenobarbital-responsive Enhancer Module (PBREM) (AID 2282955); conditions: HepG2 PBREM cis-reporter, Attagene multiplexed transcription; actives raise or lower the signal
# Method in brief: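 Readout: reporter mRNA, fluorescent RT-PCR fragments separated by capillary electrophoresis. System: HepG2 transiently transfected with cis-regulated reporter units. Exposure: 24 h. Analysis: bidirectional, DMSO baseline.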
# [8] = biological target: Paired box protein Pax-6 (Homo sapiens) (UniProt P26367); assay: ATG_Pax6_CIS: Attagene CIS-FACTORIAL HepG2 Assay for human Paired Box 6 (PAX6) (AID 2282956); conditions: HepG2 CIS-FACTORIAL PAX6 reporter transcription, RNA readout; actives raise or lower the signal
# Sequence of Paired box protein Pax-6 (Homo sapiens) (P26367 whole entry, looked up): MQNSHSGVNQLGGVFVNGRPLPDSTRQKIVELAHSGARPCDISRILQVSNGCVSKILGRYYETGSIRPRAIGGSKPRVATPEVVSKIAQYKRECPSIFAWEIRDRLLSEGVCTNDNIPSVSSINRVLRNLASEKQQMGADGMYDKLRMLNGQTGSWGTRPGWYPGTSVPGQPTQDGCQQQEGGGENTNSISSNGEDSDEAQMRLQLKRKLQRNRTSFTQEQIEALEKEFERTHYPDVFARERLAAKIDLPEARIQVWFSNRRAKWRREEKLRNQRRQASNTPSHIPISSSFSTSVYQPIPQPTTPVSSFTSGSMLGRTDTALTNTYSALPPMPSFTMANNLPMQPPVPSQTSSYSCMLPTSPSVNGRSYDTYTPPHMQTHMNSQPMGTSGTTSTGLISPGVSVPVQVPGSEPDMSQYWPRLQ
# Method in brief: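 Values derive from bidirectional curve fitting of reporter mRNA signal relative to DMSO. HepG2 cells bearing transfected cis-regulated MRTUs were exposed for 24 h; transcripts were read by RT-PCR and capillary electrophoresis.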
# [9] = ATG_PXRE_CIS: Attagene CIS-FACTORIAL HepG2 Assay for human Pregnane X Receptor Element (PXRE) (AID 2282957); conditions: HepG2 Attagene CIS-FACTORIAL PXRE reporter, mRNA; actives raise or lower the signal
# Method in brief: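 Reporter transcripts under endogenous PXR-responsive cis-regulation quantified from total RNA of transfected HepG2 cells 24 h post-dosing, via RT-PCR with fluorescent primer extension and capillary electrophoresis. Gain or loss of signal fitted against DMSO baseline.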
# [10] = ATG_Sox_CIS: Attagene CIS-FACTORIAL HepG2 Assay for human SRY-box transcription factor (SOX) (AID 2282960); conditions: HepG2 Attagene cis-factorial SOX reporter, mRNA; actives raise or lower the signal
# Method in brief: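 Using transiently transfected HepG2 cells, reporter transcription driven by cis elements was assessed 24 h after dosing. Signal was fluorescence of capillary-separated RT-PCR products, with DMSO defining baseline activity.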
# [11] = ATG_SREBP_CIS: Attagene CIS-FACTORIAL HepG2 Assay for human Sterol Regulatory Element Binding (SREBP) (AID 2282962); conditions: HepG2 Attagene cis-factorial SREBP reporter, mRNA; actives raise or lower the signal
# Method in brief: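 Values derive from bidirectional curve fitting with DMSO as baseline. The underlying measurement is reporter mRNA from cis-element-regulated units in transiently transfected HepG2, quantified by RT-PCR and capillary electrophoresis after 24 h exposure.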
# [12] = biological target: Signal transducer and activator of transcription 3 (Homo sapiens) (UniProt P40763); assay: ATG_STAT3_CIS: Attagene CIS-FACTORIAL HepG2 Assay for human Signal Transducer and Activator of Transcription 3 (STAT3) (AID 2282963); conditions: HepG2, Attagene cis-factorial STAT3 reporter transcription; actives raise or lower the signal
# Sequence of Signal transducer and activator of transcription 3 (Homo sapiens) (P40763 whole entry, looked up): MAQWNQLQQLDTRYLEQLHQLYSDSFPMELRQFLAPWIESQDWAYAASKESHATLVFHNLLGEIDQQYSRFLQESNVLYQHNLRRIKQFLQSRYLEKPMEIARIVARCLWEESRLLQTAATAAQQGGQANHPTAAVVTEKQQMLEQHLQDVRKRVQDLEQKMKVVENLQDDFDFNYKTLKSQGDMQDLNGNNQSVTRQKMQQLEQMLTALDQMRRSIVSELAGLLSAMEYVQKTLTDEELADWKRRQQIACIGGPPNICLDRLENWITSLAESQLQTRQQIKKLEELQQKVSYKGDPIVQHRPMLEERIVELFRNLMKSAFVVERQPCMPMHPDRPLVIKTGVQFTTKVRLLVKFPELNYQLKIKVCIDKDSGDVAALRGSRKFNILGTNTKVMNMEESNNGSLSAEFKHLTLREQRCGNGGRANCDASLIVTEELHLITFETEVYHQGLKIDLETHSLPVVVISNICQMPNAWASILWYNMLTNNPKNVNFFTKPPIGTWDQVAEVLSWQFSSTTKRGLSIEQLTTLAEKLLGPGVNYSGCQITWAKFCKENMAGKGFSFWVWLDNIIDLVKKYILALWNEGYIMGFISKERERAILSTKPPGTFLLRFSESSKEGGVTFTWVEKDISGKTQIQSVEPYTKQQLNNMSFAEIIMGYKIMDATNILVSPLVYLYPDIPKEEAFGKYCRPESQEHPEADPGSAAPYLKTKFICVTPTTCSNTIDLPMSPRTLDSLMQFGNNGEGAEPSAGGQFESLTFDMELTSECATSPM
# Method in brief: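 Readout is reporter transcript quantified by RT-PCR and capillary electrophoresis, with 6-FAM primer extension and HpaI digestion. Total RNA is taken 24 h after dosing transiently transfected HepG2 carrying cis-regulated reporter units. Bidirectional fit against DMSO.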
# [13] = ATG_TCF_b_cat_CIS: Attagene CIS-FACTORIAL HepG2 Assay for human T-Cell-Factor with beta-catenin (TCF/b-cat) (AID 2282965); conditions: HepG2 TCF/beta-catenin cis-reporter transcription, actives raise or lower the signal
# Method in brief: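 Endogenous transcription factor activity is captured through cis-promoter reporter constructs transiently introduced into human HepG2 liver cells. Induced reporter mRNA is measured after 24 h and fitted bidirectionally relative to DMSO.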
# [14] = ATG_TAL_CIS: Attagene CIS-FACTORIAL HepG2 Assay for human TAL Basal Promoter (AID 2282966); conditions: HepG2 Attagene cis-factorial TAL promoter reporter; actives raise or lower the signal;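 further: background control endpoint measuring basal TAL promoter reporter mRNA not a specific factor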
# Method in brief: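 Background-control endpoint: basal TAL promoter reporter transcripts in transiently transfected HepG2, measured 24 h after dosing. Read-out by RT-PCR with fluorescent primer extension and capillary electrophoresis; gain or loss of signal fitted relative to DMSO.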
# [15] = ATG_TGFb_CIS: Attagene CIS-FACTORIAL HepG2 Assay for human Transforming Growth Factor (TGF) (AID 2282967); conditions: HepG2 Attagene CIS TGFb reporter, mRNA transcription; actives raise or lower the signal
# Method in brief: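 HepG2 cells transiently transfected with cis-promoter-driven multiplexed reporter units; 24 h compound exposure. Reporter mRNA measured by RT-PCR, 6-FAM labeling, HpaI digestion and capillary electrophoresis; bidirectional fit versus DMSO baseline.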
# [16] = ATG_RORE_CIS: Attagene CIS-FACTORIAL HepG2 Assay for human RAR-related Orphan Receptor Element (RORE) (AID 2282959); conditions: HepG2 Attagene cis-factorial RORE reporter, mRNA; actives raise or lower the signal
# Method in brief: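 Measured here: transcript induction of a cis-regulated reporter in HepG2 cells transiently transfected via FuGene 6. After 24 h, RNA was processed by RT-PCR and fluorescent capillary electrophoresis; DMSO defined baseline activity.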
# [17] = biological target: Transcription factor Sp1 (Homo sapiens) (UniProt P08047); assay: ATG_Sp1_CIS: Attagene CIS-FACTORIAL HepG2 Assay for human Specificity Protein 1 (Sp1) (AID 2282961); conditions: HepG2 Sp1 cis-reporter transcription, actives raise or lower the signal
# Sequence of Transcription factor Sp1 (Homo sapiens) (P08047 whole entry, looked up): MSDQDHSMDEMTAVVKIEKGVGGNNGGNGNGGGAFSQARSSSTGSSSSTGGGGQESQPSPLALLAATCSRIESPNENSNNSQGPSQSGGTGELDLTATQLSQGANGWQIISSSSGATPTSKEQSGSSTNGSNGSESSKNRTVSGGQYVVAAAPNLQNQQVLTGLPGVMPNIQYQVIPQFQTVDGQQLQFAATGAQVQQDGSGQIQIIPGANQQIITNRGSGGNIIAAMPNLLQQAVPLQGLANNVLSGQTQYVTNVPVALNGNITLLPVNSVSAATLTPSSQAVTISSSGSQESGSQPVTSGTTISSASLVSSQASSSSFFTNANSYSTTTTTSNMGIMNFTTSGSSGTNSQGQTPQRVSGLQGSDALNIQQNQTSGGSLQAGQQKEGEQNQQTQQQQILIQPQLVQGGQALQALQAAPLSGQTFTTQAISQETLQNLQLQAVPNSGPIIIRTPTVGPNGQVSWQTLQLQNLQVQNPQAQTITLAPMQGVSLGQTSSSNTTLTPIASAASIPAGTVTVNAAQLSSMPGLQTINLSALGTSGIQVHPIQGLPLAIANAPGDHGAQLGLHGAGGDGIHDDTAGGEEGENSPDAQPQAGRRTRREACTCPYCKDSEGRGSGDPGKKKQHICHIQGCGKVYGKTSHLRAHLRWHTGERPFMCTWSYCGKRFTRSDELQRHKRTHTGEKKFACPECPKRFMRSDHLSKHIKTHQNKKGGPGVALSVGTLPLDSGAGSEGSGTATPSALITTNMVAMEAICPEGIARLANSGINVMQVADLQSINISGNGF
# Method in brief: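 After transient transfection of HepG2 cells with cis-promoter reporter units and 24 h chemical treatment, reporter transcripts were quantified by RT-PCR and capillary electrophoresis fluorescence. Gain- and loss-of-signal fitted against DMSO.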
# [18] = ATG_PPRE_CIS: Attagene CIS-FACTORIAL HepG2 Assay for human Peroxisome Proliferator-activated Response Element (PPRE) (AID 2282958); conditions: HepG2 PPRE cis-element reporter, Attagene transcription factor profiling; actives raise or lower the signal
# Method in brief: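 After human HepG2 hepatoma cells were transiently transfected with cis-promoter reporter constructs, they were exposed to test chemicals for 24 hours. Reporter RNA was then reverse-transcribed, PCR-amplified, FAM-labeled, HpaI-digested and quantified by capillary electrophoresis.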
# [19] = ATG_TA_CIS: Attagene CIS-FACTORIAL HepG2 Assay for human TA Basal Promoter (AID 2282964); conditions: HepG2 Attagene CIS-factorial TA basal promoter reporter; actives raise or lower the signal
# Method in brief: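 HepG2 cells transiently transfected with multiplexed cis-promoter reporter units, dosed 24 h. Reporter mRNA measured by RT-PCR, 6-FAM labelling, HpaI digestion and capillary electrophoresis; bidirectional fit versus DMSO baseline, serving as background control.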
compound,measurement,setting,value
Cc1cccc(OP(=O)(Oc2cccc(C)c2)Oc2cccc(C)c2)c1,outcome,[1],inactive
same,outcome,[2],inactive
same,outcome,[3],inactive
same,outcome,[4],inactive
same,outcome,[5],inactive
same,outcome,[6],inactive
same,outcome,[7],inactive
same,outcome,[8],inactive
same,AC50,[9],1.32 µM (active)
same,outcome,[10],inactive
same,outcome,[11],inactive
same,outcome,[12],inactive
same,outcome,[13],inactive
same,outcome,[14],inactive
same,outcome,[15],inactive
O=[N+]([O-])c1ccc(Cl)c([N+](=O)[O-])c1,outcome,[1],inactive
same,outcome,[2],inactive
same,outcome,[3],inactive
same,AC50,[5],6.97 µM (active)
same,outcome,[6],inactive
same,outcome,[7],inactive
same,outcome,[8],inactive
same,outcome,[9],inactive
same,outcome,[16],inactive
same,outcome,[10],inactive
same,outcome,[17],inactive
same,outcome,[11],inactive
same,AC50,[12],5.93 µM (active)
same,outcome,[13],inactive
same,outcome,[14],inactive
same,AC50,[15],3.71 µM (active)
C=CC(=O)NC(C)(C)CC(C)=O,outcome,[1],inactive
same,outcome,[2],inactive
same,outcome,[3],inactive
same,outcome,[5],inactive
same,outcome,[6],inactive
same,outcome,[9],inactive
same,outcome,[18],inactive
same,outcome,[16],inactive
same,outcome,[10],inactive
same,outcome,[17],inactive
same,outcome,[11],inactive
same,outcome,[12],inactive
same,outcome,[19],inactive
same,outcome,[13],inactive
same,outcome,[14],inactive
same,outcome,[15],inactive
C#CCO,outcome,[1],inactive
same,outcome,[2],inactive
same,outcome,[3],inactive
same,outcome,[4],inactive
same,outcome,[5],inactive
same,outcome,[6],inactive
same,outcome,[8],inactive
same,outcome,[9],inactive
same,outcome,[18],inactive
same,outcome,[16],inactive
same,outcome,[10],inactive
same,outcome,[17],inactive
same,outcome,[11],inactive
same,outcome,[12],inactive
same,outcome,[13],inactive
same,outcome,[15],inactive
CC(O)(CS(=O)(=O)c1ccc(F)cc1)C(=O)Nc1ccc(C#N)c(C(F)(F)F)c1 (centres undefined),outcome,[1],inactive
same,outcome,[2],inactive
same,outcome,[3],inactive
same,outcome,[4],inactive
same,outcome,[5],inactive
same,AC50,[6],72.3 µM (active)
same,outcome,[7],inactive
same,outcome,[8],inactive
same,AC50,[9],3.99 µM (active)
same,outcome,[18],inactive
same,outcome,[16],inactive
same,outcome,[10],inactive
same,outcome,[17],inactive
same,outcome,[11],inactive
same,outcome,[12],inactive
same,outcome,[19],inactive
same,outcome,[14],inactive
CNC(=O)N(C)c1nc2ccccc2s1,outcome,[1],inactive
same,outcome,[2],inactive
same,outcome,[3],inactive
same,outcome,[4],inactive
same,outcome,[5],inactive
same,outcome,[6],inactive
same,outcome,[7],inactive
same,outcome,[8],inactive
same,AC50,[9],27.5 µM (active)
same,outcome,[18],inactive
same,outcome,[16],inactive
same,outcome,[10],inactive
same,outcome,[17],inactive
same,outcome,[11],inactive
same,outcome,[12],inactive
same,outcome,[19],inactive
same,outcome,[13],inactive
same,outcome,[14],inactive
Nc1cccnc1,outcome,[1],inactive
same,outcome,[2],inactive
same,outcome,[3],inactive
same,outcome,[5],inactive
same,outcome,[6],inactive
same,AC50,[9],40.2 µM (active)
same,outcome,[18],inactive
same,outcome,[16],inactive
same,outcome,[10],inactive
same,outcome,[17],inactive
same,outcome,[11],inactive
same,outcome,[12],inactive
same,outcome,[19],inactive
same,outcome,[13],inactive
same,outcome,[14],inactive
same,outcome,[15],inactive
